Laboratory results published in PubChem BioAssay.
Active and inactive are the calls of the source.

Assay: fission yeast growth modulation, primary screen, strain 972, OD600, 24 h, no modulator (AID 1090);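 also: basal condition with compound alone and no growth modifier present; test concentration not given here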
Conditions: S. pombe 972 growth, higher = more signal, called active from +8 up or from −8 down

z-score, inactive:
COc1ccc(O[C@H]2C=C[C@@H](c3ccccc3)O[C@@H]2CON=CC[C@@H]2C=C[C@H](OC(C)=O)[C@@H](COC(C)=O)O2)cc1 0.722
CO[C@H]1COC(=O)CC=C[C@@H](C)[C@H](NS(=O)(=O)c2ccc(C)cc2)COC(=O)CCC[C@@H]1C 0.14
CON=CC[C@@H]1C=C[C@H](OC(C)=O)[C@@H](COC(C)=O)O1 0.141
O=C1[C@H]2[C@H]3[C@H](O)[C@H](O)CC(=NOCc4ccccc4)[C@@H]3CC[C@H]2C(=O)N1Cc1ccc2c(c1)OCO2 0.437
COC(=O)NCC=Cc1nc(CCCO)co1 0.211
CO[C@H]1COC(=O)CC=C[C@H](C)[C@@H](OC)COC(=O)[C@@H](C)COC(=O)CC=C[C@@H]1C -1.41
COC(=O)[C@@H]1CC[C@H](C)[C@@H](c2ccc(C)cc2)N1C(=O)c1ccc(C=NOC[C@@H](C)[C@H](OCc2ccccc2)C(C)C)cc1 -6.29
COC(=O)CC=C[C@@H](C)[C@@H](C=NO[C@@H]1O[C@H](COC(C)=O)[C@@H](OC(C)=O)[C@H](OC(C)=O)[C@H]1OC(C)=O)NS(=O)(=O)c1ccc(C)cc1 -0.23
CCOC(=O)[C@H](CC(C)C)NC(=O)CCC1CC(OC(=O)NCc2cccc3ccccc23)CC2(CCCC(COC(=O)NCCOc3ccccc3)O2)O1 (stereo not given in full) 0.269

z-score, active:
C=COC[C@@H]1CN2[C@@H](CC[C@@H](C)[C@@H]2c2ccc(Br)cc2)C(=O)O1 -17.1
